# Measured values as given in PubChem BioAssay (NCATS).
# Unmarked numbers belong to inactive results. Inconclusive results are not listed. A call without a number means that no potency is given here. Activity calls are given as the source filed them. Unless noted, calls follow the shape of the dose curve; as a rule, active = well fitted curve in the direction sought with a large enough effect; inconclusive = small, poorly fitted or top-dose-only effect, or another doubt; inactive = no such curve, though single readings can be large; an effect the other way counts as inactive or inconclusive.
# What was measured:
# [1] = Cell Viability - Hek293 (AID 427;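 active = compounds whose dose-response curve shows a full or clear partial loss of cell viability, called from curve shape rather than a numeric limit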;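 also: potency is read from the fitted curve at half-maximal effect; cells exposed to compound for 40 hours at 37 °C before reading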); conditions: qHTS
# Procedure, shortened: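 HEK293 cells in complete medium were exposed to compound for 40 hr at 37 °C, then cellular ATP was read by CellTiter-Glo luminescence. Data were normalized to DMSO (basal) and 100 uM tamoxifen (100% inhibition), and AC50 came from Hill fits.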
# [2] = Cell Viability - HepG2 (AID 433; calls by dose curve;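 also: potency is read from the fitted curve at half-maximal effect; potency for ATP loss meaning cytotoxicity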); conditions: qHTS
# Procedure, shortened: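 Cytotoxicity is scored as loss of intracellular ATP in HepG2 cells exposed to compounds for 40 h. Concentration-response curves, normalized to DMSO and 100 uM tamoxifen, give AC50 values.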
# [3] = Cell Viability - MRC5 (AID 434; calls by dose curve;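 also: potency is read from the fitted curve at half-maximal effect; potency reflects cytotoxicity seen as loss of intracellular ATP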); conditions: MRC5 lung fibroblast viability, qHTS
# Procedure, shortened: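 ATP luminescence read-out (CellTiter-Glo, 20 min RT) after 40 hr, 37 °C compound exposure of 1500 MRC5 cells/well. Data normalized to DMSO (basal) and 100 uM tamoxifen (100% inhibition); AC50 from standard Hill equation.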
# [4] = target: Mitogen-activated protein kinase 10 (Mus musculus) (UniProt Q61831); test: JNK3 AlphaScreen Assay (AID 530; active = well fitted curve in either direction with a large enough effect, not every such curve was filed as active;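 also: kinase came from lysate of stimulated human HepG2 cells; signal reports phosphorylation of biotinylated GST-cJun 1-79 at Ser73 with 10 µM ATP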)
# Procedure, shortened: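 HepG2 lysate (IL-1b/TNFa pre-activated) + biotin-GST-cJun 1-79 + anti-pSer73 cJun; cpd titration, 15 min RT; ATP 10 uM start; Tris pH 7.6, MgCl2, DTT, vanadate; beads in EDTA buffer; AlphaScreen.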
# [5] = Cell Viability - N2a (AID 540); conditions: N2a mouse neuroblastoma cell viability; activity change, negative = cytotoxicity: at 92.2 µM (top of the series); also: nearly all actives have a fitted effect of over 45% in size
# Procedure, shortened: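 In this qHTS cytotoxicity screen, ATP-dependent luciferase luminescence reports viable N2a cells after a 40 hr compound exposure in complete culture medium. Potencies are AC50 values from standard Hill equation fits.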
# [6] = Cell Viability - NIH 3T3 (AID 541); conditions: NIH 3T3 cell viability, qHTS; activity change, negative = cytotoxicity: at 92.2 µM (top of the series); also: nearly all actives have a fitted effect of over 25% in size
# Procedure, shortened: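 In this cytotoxicity screen, acute toxicity is scored as an ATP drop measured by CellTiter-Glo in NIH 3T3 fibroblasts following a 40 hr, 37 °C incubation with compound.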
# [7] = Cell Viability - HUV-EC-C (AID 542); also: nearly all actives have a fitted effect of over 35% in size
# Procedure, shortened: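 Concentration-dependent ATP loss in HUV-EC-C cells is the measure. Exposure lasts 40 hr at 37 °C; luminescence follows CellTiter-Glo addition, and Hill fits give AC50.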
# [8] = Cell Viability - H-4-II-E (AID 543); also: nearly all actives have a fitted effect of over 35% in size
# Procedure, shortened: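 AC50 from Hill-modelled qHTS concentration-response curves. H-4-II-E rat hepatoma cells in complete medium, 40 hr exposure at 37 °C, viability by CellTiter-Glo ATP luminescence.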
# [9] = Cell Viability - Renal Proximal Tubule (AID 545); also: nearly all actives have a fitted effect of over 40% in size
# Procedure, shortened: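 Cytotoxicity is scored as a concentration-dependent drop in cellular ATP in primary rat renal proximal tubule cells exposed for 40 hr. AC50 derives from Hill modelling.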
# [10] = Cell Viability - Mesenchymal (AID 546);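 also: cells exposed to compound for 40 hours before reading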
# Procedure, shortened: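 Human renal mesenchymal cells (glomerulus-derived), 1000 cells/well, 5 hr 37 °C pre-incubation; compound 40 hr, 37 °C; CellTiter-Glo, 20 min RT; luminescence; AC50 via Hill equation.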
# [11] = Cellular Toxicity (caspase-3) HepG2 (AID 654);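 also: cells exposed to compound for 16 hours before reading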
# Procedure, shortened: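 Concentration-response AC50 values reflect caspase-3/7 induction in HepG2 cells after 16 hours of compound exposure, quantified by luminescence from liberated aminoluciferin and referenced to 100 uM tamoxifen as full stimulation.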
# [12] = Cellular Toxicity (caspase-3) Jurkat (AID 655); conditions: Jurkat caspase-3 activation, luminescence; caspase-3 activation: at 92.2 µM (top of the series), DMSO = 0%, tamoxifen = 100%;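 also: cells exposed to compound for 16 h at 37 °C before reading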
# Procedure, shortened: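 Caspase 3/7 activation is scored as increased luminescence in Jurkat cells cultured with compound for 16 hours in complete medium. AC50 values come from Hill fits of qHTS concentration-response data normalized to DMSO and 100 uM tamoxifen controls.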
# [13] = Cellular Toxicity (caspase-3) HUV-EC-C (AID 656)
# Procedure, shortened: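 Read-out: luminescence proportional to caspase 3/7 activity, measured 20 min after adding Caspase-Glo 3/7 reagent. Cells (HUV-EC-C) had received compound for 16 hr at 37°C. Increases relative to DMSO and 100 uM tamoxifen gave concentration-response AC50 values.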
# [14] = Cellular Toxicity (caspase-3) SHSY5Y (AID 657)
# Procedure, shortened: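 Cells plated and incubated 5 h at 37 °C, dosed over a concentration range, incubated 16 h, then given Caspase-Glo 3/7 reagent for 1 h at room temperature before luminescence reading. Staurosporine (10 uM) defined full stimulation.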
# [15] = Cellular Toxicity (caspase-3) BJ (AID 658)
# Procedure, shortened: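 qHTS, BJ fibroblasts, 1000 cells/well; 5 hr preincubation, 16 hr compound, 37 °C; Caspase-Glo 3/7 reagent, 1 hr RT; luminescence. DMSO = 0%, 10 uM staurosporine = 100%. Hill-equation AC50.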
# [16] = Cellular Toxicity (caspase-3) MRC-5 (AID 659)
# Procedure, shortened: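 MRC-5 fibroblasts, 1500/well; 16 h cpd, 37 °C; Caspase-Glo 3/7, 1 h RT; lumi read. Norm: DMSO = 0%, 10 uM staurosporine = 100%. Hill-fit AC50 from qHTS conc-response.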
# [17] = Cellular Toxicity (caspase-3) Mesangial (AID 660);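 also: cells exposed to compound for 16 h before the caspase read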
# Procedure, shortened: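 AC50 values come from Hill-equation fits of caspase 3/7 activation, measured as Caspase-Glo luminescence in human glomerular mesangial cells exposed to compound for 16 h at 37 °C; 100% set by 100 uM tamoxifen.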
# [18] = Cellular Toxicity (caspase-3) SK-N-SH (AID 661)
# Procedure, shortened: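 Apoptosis readout in SK-N-SH neuroblastoma: Caspase-Glo 3/7 luminescence following 16 hr treatment in complete culture medium. Normalization used DMSO and 10 uM staurosporine controls.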
# [19] = Cellular Toxicity (caspase-3) H-4-II-E (AID 663); conditions: Potency: caspase-3 activation;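 also: cells exposed to compound for 16 hr before readout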
# Procedure, shortened: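 H-4-II-E rat hepatoma, 1500 cells/well, 5 hr settle at 37 °C; compound 16 hr, 37 °C, complete medium; Caspase-Glo 3/7, 20 min RT; luminescence. DMSO = 0%, 100 uM tamoxifen = 100%; Hill-equation AC50.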
# [20] = Cellular Toxicity (caspase-3) Hek293 (AID 664); conditions: HEK293 caspase-3 activation, DMSO = 0%, 100 µM tamoxifen = 100%; at 92.2 µM (top of the series);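 also: cells exposed to compound for 16 h at 37 °C before readout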
# Procedure, shortened: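 Apoptosis readout: Caspase-Glo 3/7 signal in human HEK293 cells following 16-hour compound incubation. Responses scaled between DMSO baseline and 100 uM tamoxifen.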
# [21] = Cellular Toxicity (caspase-3) N2a (AID 665);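 also: compound exposure lasted 16 h at 37 °C before readout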
# Procedure, shortened: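 Concentration-response qHTS: compound-induced caspase-3/7 luminescence in N2a cells (16 h, 37 °C), relative to DMSO and 10 uM staurosporine controls; AC50 obtained using the standard Hill equation.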
# [22] = Cellular Toxicity (caspase-3) NIH 3T3 (AID 666);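 also: caspase signal read after 16 h compound exposure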
# Procedure, shortened: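 Activity: caspase-3/7 induction, NIH 3T3 cells, 16 hr treatment at 37°C, luminescent Caspase-Glo detection; AC50 via Hill equation.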
# [23] = Cellular Toxicity (caspase-3) Renal Proximal Tubule (AID 667);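 also: cells exposed to compound for 16 hours at 37 °C before detection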
# Procedure, shortened: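 In qHTS format, rat primary proximal tubule cells seeded at 1000 per well are exposed to compounds for 16 hours at 37 °C. An increase in Caspase-Glo 3/7 luminescence indicates caspase activation.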
# [24] = target: Cytochrome P450 3A4 (Homo sapiens) (UniProt P08684); test: qHTS Assay for Inhibitors and Substrates of Cytochrome P450 3A4 (AID 884); also: nearly all actives have a fitted effect of over 50% in size
# Sequence of Cytochrome P450 3A4 (Homo sapiens) (P08684 whole entry, looked up): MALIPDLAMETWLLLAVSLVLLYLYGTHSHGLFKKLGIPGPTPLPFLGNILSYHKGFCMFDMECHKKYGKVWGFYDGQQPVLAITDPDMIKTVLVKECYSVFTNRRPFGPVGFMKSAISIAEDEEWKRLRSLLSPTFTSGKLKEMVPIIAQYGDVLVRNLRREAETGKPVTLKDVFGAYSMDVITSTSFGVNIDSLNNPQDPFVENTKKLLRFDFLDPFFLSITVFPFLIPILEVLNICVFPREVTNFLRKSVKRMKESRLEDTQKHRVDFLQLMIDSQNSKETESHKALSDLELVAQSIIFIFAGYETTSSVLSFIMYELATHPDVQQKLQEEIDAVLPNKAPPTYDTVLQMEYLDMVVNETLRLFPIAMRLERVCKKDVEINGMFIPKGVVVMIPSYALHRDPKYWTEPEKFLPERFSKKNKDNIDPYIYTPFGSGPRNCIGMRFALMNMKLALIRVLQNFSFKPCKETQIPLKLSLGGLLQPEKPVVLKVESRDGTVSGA
# Procedure, shortened: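 Luminescent readout of luciferin produced by CYP3A4 (20 nM) dealkylation of Luciferin-PPXE, 25 uM (its KM). NADPH-driven reaction ran 60 min at RT after 10 min compound preincubation; data scaled to 57 uM ketoconazole as 100% inhibition.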
# [25] = Cell Viability - LYMP2-001 (AID 921); also: nearly all actives have a fitted effect of over 70% in size
# Procedure, shortened: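 qHTS, 1536-well; lymphoblastoid cells, 24 hr compound, 37 C; ATP by CellTiter-Glo, 30 min RT; luminescence; Hill-fit AC50.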
# [26] = MultiTox-Fluor Cytotoxicity Assay - LYMP1-001 - Dead Cells (AID 946)
# Procedure, shortened: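 LYMP1-001 lymphoblastoid cells (2500/well) treated 16 h at 37 C. Dead-cell protease cleavage of bis-AAF-R110 read at Ex/Em 485/520. Normalized to DMSO and 15 uM tetraoctylammonium bromide; AC50 from Hill fits.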
# [27] = MultiTox-Fluor Cytotoxicity Assay - LYMP1-001 - Live Cells (AID 947)
# [28] = Cell Viability - LYMP1-002 - Assay at 16 hr (AID 948)
# Procedure, shortened: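 Acute cytotoxicity is scored as a concentration-dependent fall in intracellular ATP in a human lymphoblastoid line (LYMP1-002) after 16 hr compound exposure at 37 C, measured by luciferase luminescence.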
# [29] = MultiTox-Fluor Cytotoxicity Assay - LYMP1-002 - Dead Cells (AID 960); also: nearly all actives have a fitted effect of over 60% in size
# Procedure, shortened: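 Concentration-dependent increases in membrane-leaked protease activity are quantified in LYMP1-002 cells after 16 hr treatment; values are normalized against DMSO and tetraoctylammonium bromide (15 uM) controls and AC50 derived by Hill modeling.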
# [30] = MultiTox-Fluor Cytotoxicity Assay - LYMP1-003 - Dead Cells (AID 961); also: nearly all actives have a fitted effect of over 70% in size
# Procedure, shortened: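 LYMP1-003 human lymphoblastoid cells (2500/well) exposed to compound 16 h at 37 C in complete medium; dead-cell protease read with bis-AAF-R110 fluorescence (Ex/Em 485/520) after 60 min at room temperature. Normalized to DMSO and 15 uM tetraoctylammonium bromide; AC50 from Hill fit.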
# [31] = MultiTox-Fluor Cytotoxicity Assay - LYMP1-003 - Live Cells (AID 962);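 also: cytotoxic hits lower the live-cell protease signal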
# Procedure, shortened: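 Human lymphoblastoid line LYMP1-003 in complete culture medium, treated 16 hr with titrated compounds. Viable cells quantified via cell-permeant GF-AFC substrate fluorescence; AC50 derived by Hill fitting.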
# [32] = Cell Viability - LYMP2-003 (AID 965);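 also: cells exposed to compounds for 24 h before reading; nearly all actives have a fitted effect of over 50% in size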
# Procedure, shortened: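 Acute cytotoxicity is scored as a concentration-dependent drop in intracellular ATP, measured by luciferase luminescence in human lymphoblastoid cells treated for 24 hours at 37 C. AC50 values derive from Hill-equation modelling.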
# [33] = Cell Viability - LYMP2-004 (AID 966); also: nearly all actives have a fitted effect of over 65% in size
# Procedure, shortened: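 Viable-cell number estimated from ATP luminescence (CellTiter-Glo) in 2500 human lymphoblastoid cells/well after 24 hr at 37 C with compound. AC50 fitted to the standard Hill equation.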
# [34] = Cell Viability - LYMP2-005 (AID 967)
# Procedure, shortened: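 qHTS viability screen in LYMP2-005 cells: 24 h at 37 C with compound, ATP luminescence via CellTiter-Glo, AC50 from Hill curves.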
# [35] = Cell Viability - LYMP2-009 (AID 968); also: nearly all actives have a fitted effect of over 55% in size
# [36] = Cell Viability - LYMP2-011 (AID 969);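 also: cells exposed to compound for 24 hours; nearly all actives have a fitted effect of over 60% in size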
# Procedure, shortened: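 Cells seeded at 2500 per well rest 5 hr before compound addition, then incubate 24 hr at 37 C. CellTiter-Glo reagent is added for 30 min at room temperature before luminescence detection.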
# [37] = Cell Viability - LYMP2-013 (AID 970); also: nearly all actives have a fitted effect of over 55% in size
# Procedure, shortened: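 In complete culture medium, human lymphoblastoid cells were dosed for 24 hr at 37 C, with tetraoctylammonium bromide (6.4pM to 92 uM) as positive control. Viability reflects luciferase-based ATP signal; AC50 derived from concentration-response curves.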
# [38] = Cell Viability - LYMP2-015 (AID 971); also: nearly all actives have a fitted effect of over 55% in size
# Procedure, shortened: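 AC50 values reflect Hill-model fits of ATP-based luminescence (CellTiter-Glo) from a human lymphoblastoid line, 2500 cells/well, treated 24 hr at 37 C.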
# [39] = Cell Viability - LYMP2-017 (AID 972);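 also: cells exposed to compound for 24 hours at 37 °C; nearly all actives have a fitted effect of over 55% in size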
# Procedure, shortened: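 In this qHTS format, lymphoblastoid cells in complete medium receive test compound for a day at 37 C before ATP content is quantified by luciferase luminescence. Reported AC50 figures come from standard Hill-equation curve fitting.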
# [40] = Cell Viability - LYMP2-019 (AID 973); also: nearly all actives have a fitted effect of over 55% in size
# Procedure, shortened: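 AC50 values come from Hill-equation modelling of qHTS concentration-response curves, where viability is measured as luciferase-based ATP luminescence in the lymphoblastoid line after 24 hr compound exposure in complete culture medium.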
# [41] = Cell Viability - LYMP2-021 (AID 974)
# Procedure, shortened: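 In qHTS format, compounds are tested against 2500 lymphoblastoid cells per well for 24 h; viable cell number is inferred from ATP-driven luciferase light, and Hill-equation fitting yields AC50 values.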
# [42] = Cell Viability - LYMP2-023 (AID 975)
# Procedure, shortened: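 In this qHTS, ATP-based luciferase luminescence (CellTiter-Glo) is quantified in human lymphoblastoid cells after 24 hr compound treatment at 37 C; tetraoctylammonium bromide serves as positive control. Concentration-response curves are Hill-fitted to give AC50.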
structure (smiles),measurement,setting,value
CC(C)(COCC1CO1)COCC1CO1 (configuration not stated),Potency,[1],> 92 µM
same,Potency,[2],> 92 µM
same,Potency,[3],> 92 µM
same,Potency,[4],inactive
same,Potency,[5],inactive
same,"activity change, negative = cytotoxicity",[6],-105% (active)
same,Potency,[7],inactive
same,Potency,[8],inactive
same,outcome,[9],inactive
same,Potency,[10],inactive
same,outcome,[11],inactive
same,caspase-3 activation,[12],14.4%
same,outcome,[13],inactive
same,outcome,[14],inactive
same,outcome,[15],inactive
same,outcome,[16],inactive
same,outcome,[17],inactive
same,Potency,[18],inactive
same,Potency,[19],inactive
same,caspase-3 activation,[20],0.0543%
same,outcome,[21],inactive
same,Potency,[22],inactive
same,outcome,[23],inactive
same,Potency,[24],inactive
same,Potency,[25],inactive
same,outcome,[26],inactive
same,outcome,[27],inactive
same,outcome,[28],inactive
same,Potency,[29],inactive
same,Potency,[30],inactive
same,outcome,[31],inactive
same,Potency,[32],inactive
same,Potency,[33],inactive
same,Potency,[34],inactive
same,Potency,[35],inactive
same,Potency,[36],inactive
same,Potency,[37],inactive
same,Potency,[38],inactive
same,Potency,[39],inactive
same,Potency,[40],inactive
same,Potency,[41],inactive
same,Potency,[42],inactive
